The list is not random: actives were taken first. Their share in the collection is about 2.1%.
Ba/F3 V617F tox – reduced viability of JAK2V617F-dependent Ba/F3 cells, primary screen, JAK2V617F inhibitor project, cell-based, Ba/F3 EpoR-JAK2V617F, luminescence | ATP luminescence | inhibition, % at 5.6 µM | hit rate 1.1% among 220,000 | AID 1446, 2008;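 active = inhibition above the campaign mean plus 3 SD over all tested compounds, cut at about 24% in these data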;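 also: cytokine-independent growth of Ba/F3 cells driven by EpoR plus mutant JAK2; 0% = DMSO-treated cells and 100% = JAK inhibitor I control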
IEC-6 tox – cytotoxicity in IEC-6 intestinal epithelial cells, primary screen, cytotoxicity control for KLF5 inhibitor project, cell-based, luminescence; hit rate 0.78% among 290,000; inhibition, % at 5 µM; AID 1825, 2009; IEC-6 cytotoxicity, luminescence viability; in the data active = inhibition above about 22%;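 also: 0% = plate median of test compound wells and 100% = cytotoxic reference compound wells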
APP 5UTR inh – inhibitors of APP translation via 5'UTR reporter, primary screen, APP 5'UTR luciferase, SH-SY5Y cells | SH-SY5Y APP 5'UTR-luciferase reporter, luminescence | inhibition, % at 2 µM | hit rate 0.82% among 190,000;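 active = inhibition above a set limit, derived from the sample mean plus 3 SD, cut at about 45% in these data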
BaF3 tox – parental Ba/F3 cell viability inhibition, counter-screen for JAK2V617F inhibitor project, murine pro-B, CellTiter-Glo luminescence; CellTiter-Glo ATP luminescence; inhibition, % at 5.6 µM; hit rate 1.1% among 220,000; AID 1486, 2009;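 active = inhibition above a per-campaign cutoff, the mean inhibition of all tested compounds plus 3 SD, cut at about 27% in these data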;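 also: 0% = DMSO wells and 100% = JAK Inhibitor I control wells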
KLF5 inh – KLF5 expression inhibitors, primary screen, DLD-1 cells, luminescence. DLD-1 KLF5 promoter-luciferase reporter. inhibition, % at 5 µM. hit rate 0.23% among 290,000;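 active = inhibition above a per-plate limit of that plate's mean compound inhibition plus 3 SD, cut at about 60% in these data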;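 also: 0% = DMSO wells and 100% = LY294002 at 200 µM; higher means less KLF5 promoter-driven luciferase light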
aSyn UTR inh – MLPCN primary screen, SNCA 5' untranslated region; alpha-synuclein 5'UTR reporter, inhibitor activity; inhibition, % (tested at 7.5 µM); hit rate 0.82% among 300,000; AID 1813, 2009; in the data active = inhibition above about 60%;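 also: H4 neuroglioblastoma cells stably carrying SNCA 5'UTR luciferase fusion; 0% = DMSO wells and 100% = positive control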
* marks the source's active call; other numbers are inactive results; · = not tested or not shown.

SMILES | Ba/F3 V617F tox | IEC-6 tox | APP 5UTR inh | BaF3 tox | KLF5 inh | aSyn UTR inh
COC(=O)c1cnc(Oc2ccc(NC(=O)NC(=O)c3c(OC)cccc3OC)cc2)cc1C(F)(F)F | 2.6 | 3.2 | · | -2.9 | 4.7 | 74.5*
COc1ccccc1CNC(=O)[C@H](C)NC(=O)C1CCN(C(=O)[C@@H]2CCCN2C(=O)OC(C)(C)C)CC1 | · | -2.3 | · | · | -26.8 | -7.3
COc1ccc(-c2nn(-c3ccccc3)cc2C(=O)NC(=S)NNC(=O)c2ccncc2)cc1 | 5.1 | 24.7* | 49.9* | 3.6 | 19.9 | 72.5*
Cc1ccccc1OCC(=O)NCCCNC(=O)c1ccco1 | · | -3.2 | · | · | -12.5 | 7.3
CCOC(=O)c1c(NC(C)=O)sc2c(O)cccc12 | 1.1 | -2.7 | 55.3* | 3.5 | -5.8 | 22.9
Cc1ccc(CN2CCN(/N=C/c3ccc(C(=O)O)cc3)CC2)c(C)c1 | 7.7 | 7.0 | -11.9 | 53.4* | -3.8 | 10.8
COc1cc(Br)cc(/C=N/NC(=O)Cc2ccc(C(F)(F)F)cc2[N+](=O)[O-])c1O | -2.2 | -1.9 | 33.2 | 5.3 | -38.4 | 67.5*
Cc1cc(OCCSc2nnc(-c3cccs3)n2C)ccc1Cl | 0.1 | -4.5 | -10.3 | 8.4 | -27.5 | -21.3
CNc1nc(N/N=C/c2cc3c(cc2[N+](=O)[O-])OCO3)nc(Nc2ccccc2)n1 | 0.4 | -8.0 | 5.9 | 5.0 | -7.9 | 73.6*
CCCS(=O)(=O)c1ncc(Cl)c(C(=O)Nc2ccc(S(=O)(=O)Nc3ncccn3)cc2)n1 | · | -4.8 | · | · | -26.0 | 16.1
Cc1ccc(NC2=C/C(=N\S(=O)(=O)c3cccs3)c3ccccc3C2=O)c(C)c1 | 56.1* | 7.9 | -105.1 | 32.6* | -81.4 | 118.0*
COc1cc(OC)cc(C(=O)N/N=C/c2ccc(OC)c(COc3ccc4ccccc4c3)c2)c1 | 2.1 | 5.4 | 55.8* | 4.9 | 3.7 | 4.6
COc1ccc(N2CC(O)=C(c3nc4ccccc4s3)C2=N)cc1 | 2.8 | 3.5 | -14.1 | 3.6 | -24.0 | 5.7
COc1ccc2[nH]c(C)c(CCN(Cc3cccs3)C(=S)Nc3cccc(F)c3)c2c1 | 44.9* | -4.7 | -2.0 | 51.1* | -29.3 | -18.2
CN(C)CCOC(=O)C1(c2ccccc2)CCCC1 | -4.5 | 4.4 | -18.4 | 0.3 | -44.1 | 5.7
Cc1ccc(C)c(S(=O)(=O)/N=C2\C=C(NS(=O)(=O)c3ccccc3)C(=O)c3ccccc32)c1 | · | -1.1 | · | · | 10.0 | 20.4
O=C(NC(Cc1ccccc1)c1ccc2c(c1)OCCCO2)c1ccccc1 (configuration not stated) | -3.7 | 0.8 | -16.1 | 1.1 | -6.0 | -15.8
N#CC1=C(N)Oc2c(ccc3cccnc23)C1c1ccccc1 (configuration not stated) | 68.8* | 3.3 | · | 39.1* | 50.2 | 28.6
Cc1cccc(OCC(=O)Nc2c3c(nn2C(C)(C)C)CS(=O)(=O)C3)c1 | · | -0.5 | · | · | -3.9 | -0.1
Cc1[nH]c2ccccc2c1-c1nc2ccccc2[nH]1 | 11.0 | 4.4 | 7.4 | 29.7* | -6.5 | -78.5
Cc1ccc[n+](C(C)C(=O)c2ccc(-c3ccccc3)cc2)c1 (configuration not stated) | 57.7* | -12.0 | -9.1 | 68.7* | -24.2 | 2.4
CN(C)c1ccc(-n2cccc2/C=C/[N+](=O)[O-])cc1 | -2.7 | 0.6 | -28.7 | 2.1 | -4.6 | -28.8
O=C(CCSc1ccccn1)c1ccccc1 | -2.3 | -1.8 | -2.6 | 5.0 | -5.4 | -5.6
N=c1c2c(-c3ccccc3)c(-c3ccccc3)n(Cc3ccco3)c2ncn1Cc1ccccc1 | 0.1 | 2.6 | -3.3 | 0.8 | -3.0 | 17.1
Cc1ccc(-c2cc[n+](Cc3ccccc3)cc2)cc1 | 85.2* | 4.2 | -3.8 | 73.3* | -18.4 | ·
SMILES | Ba/F3 V617F tox | IEC-6 tox | APP 5UTR inh | BaF3 tox | KLF5 inh | aSyn UTR inh
CCc1nc2sc3c(c2c(=O)o1)CCCC3 | 7.7 | -0.1 | -6.3 | 8.6 | 10.6 | -10.1
N#Cc1c(NC(=O)CSc2ncn[nH]2)sc2c1CCCCC2 | -0.4 | 2.7 | 79.3* | 4.4 | 2.5 | 82.5*
Cc1cc[n+](CC[n+]2ccc(C)cc2)cc1 | · | · | · | · | · | -9.7
COc1ccc(NC(=S)Nc2ccc(Oc3ccccc3)cc2)cc1 | -1.6 | -4.8 | -21.3 | 7.8 | -44.4 | 36.4
Cc1ccc(-n2nc3c(c2NC(=O)C(C)C)CS(=O)(=O)C3)cc1 | · | -3.4 | · | · | -20.9 | 1.8
CCOC(=O)CSc1nc2ccc(N3CCOCC3)cc2c(=O)n1Cc1ccccc1 | -0.2 | 0.8 | 77.8* | 6.4 | -17.1 | -1.6
COCCC(=O)N1CCC(Oc2ccc(C(=O)NCc3nccn3C)cc2)CC1 | · | -5.5 | · | · | -22.8 | 12.4
CNC[C@H](CC1CCCCC1)NC[C@H](Cc1ccccc1)NCCC12CC3CC(CC(C3)C1)C2 | · | -5.8 | · | · | -8.2 | 125.4*
Cc1cc2c(cc1S(=O)(=O)N1CCN(c3cccc(C)c3C)CC1)OCC(=O)N2 | · | 2.1 | · | · | -6.1 | -1.3
COc1ccc2nc(C)cc(SCC(=O)N/N=C/c3ccc(O)cc3O)c2c1 | 6.9 | 5.2 | 35.7 | 15.0 | 22.3 | 79.8*
CCOc1cc(CNCCCN2CCOCC2)cc(Br)c1OCc1ccccc1Cl | 11.1 | 5.7 | -20.8 | 11.3 | -13.6 | 96.4*
Cc1[nH]c2ccccc2c1/C=C/c1cc[n+](C)cc1 | 84.9* | 4.9 | -10.3 | 76.6* | -23.4 | -11.8
CCOc1cc(/C=N/NC(N)=S)cc(Br)c1OCc1ccccc1C | 10.8 | 2.7 | -18.6 | 27.5* | 11.1 | -73.7
O=C(CCN1C(=O)c2ccccc2S1(=O)=O)Nc1ccccc1 | 47.8* | -2.0 | -6.8 | 61.9* | -10.8 | -18.1
CCCNC(=O)c1ccc2snnc2c1 | -2.1 | -9.9 | -29.4 | -1.1 | -49.4 | 12.0
CCOC(=O)C1(CCc2ccccc2)CCN(C(=O)c2ccoc2)CC1 | 5.5 | -2.1 | -1.4 | 3.2 | -11.5 | -25.4
O=C(COC(=O)C1CCN(S(=O)(=O)c2cccc3cccnc23)CC1)c1ccccc1 | 28.6* | -3.0 | 3.4 | 63.5* | -18.1 | 21.7
Cc1ccc2nc(-c3ccc4c(c3)NC(=O)CO4)cn2c1 | -2.7 | -2.1 | · | -0.1 | -172.2 | -80.0
CCCCCCCCCCn1c2c(c(=N)c3c1CCC3)CCC2 | 98.6* | 56.1* | 22.6 | 96.1* | 60.6 | 71.2*
CCCn1c(/C=N/Nc2nc3ccccc3[nH]2)nc2ccccc21 | -1.7 | -6.8 | 73.8* | 2.5 | -119.3 | ·
O=S(=O)(Nc1nc2ccccc2nc1N1CCc2ccccc2C1)c1ccc(Cl)cc1 | -2.5 | -4.7 | -21.2 | -0.3 | -12.7 | 86.2*
O=C(CN1C(=O)NC2(CCCC2)C1=O)Nc1ccc(C(F)(F)F)cc1 | · | 6.2 | · | · | -4.0 | 4.9
S=C(N/N=C/c1ccc2ncccc2c1)Nc1ccccc1 | -2.8 | 2.5 | -1.4 | 0.1 | -37.7 | 108.0*
